Where a name gives a salt, the structure may show the parent alone. ± gives the standard deviation of the averaged measurements. Whole data set: some 1,100 compounds, median “day of extracellular matrix detachment from plate” near 16, cut for the lowest 2% near 10. Many of the other results were omitted from the sample, so the lowest values are more common in it than they were. Where a SMILES comes first, the peptide text is derived from it. Bridges are numbered along the chain shown (N, C = ends). [ ]: non-standard residue; d: D form. Orn = NCCC[C@H](N)C(=O)O; Mpa = O=C(O)CCS
Each compound was assayed on RDEB dermal fibroblasts EB71 (assay: day of extracellular matrix detachment from plate (days); higher = delayed detachment (less fibrotic matrix)). Conditions: compound concentration: 10 uM.

Structure (SMILES)	day of extracellular matrix detachment from plate
[I-].[K+] [Potassium Iodide]	15.7 ± 6.3
CCN1CC(CCN2CCOCC2)C(c2ccccc2)(c2ccccc2)C1=O (stereo not given) [Doxapram HCl]	18
CN(C)CCc1c[nH]c2ccc(CS(=O)(=O)N3CCCC3)cc12 [Almotriptan Malate]	19.3 ± 6.3
NC(=O)Cc1cccc(C(=O)c2ccccc2)c1N [Nepafenac]	14.3 ± 2.9
CN1CCC(=C2c3ccccc3CCc3cccnc32)CC1 [Azatadine dimaleate]	18
Cc1ccc(NC(=O)c2ccc(CN3CCN(C)CC3)cc2)cc1Nc1nc(-c2cccnc2)cs1 [Masitinib (AB1010)]	36
CC(C)(C)c1nc(-c2cccc(NS(=O)(=O)c3c(F)cccc3F)c2F)c(-c2ccnc(N)n2)s1	32.5 ± 2.1
CO/N=C(\C(=O)N[C@@H]1C(=O)N2C(C(=O)OCOC(=O)C(C)(C)C)=C(/C=C\c3scnc3C)CS[C@H]12)c1csc(N)n1 [Cefditoren pivoxil]	15.7 ± 6.3
CCOC(=O)[C@H](CCc1ccccc1)N[C@H]1CS[C@H](c2cccs2)CN(CC(=O)O)C1=O [Temocapril HCl]	19.3 ± 6.3
CCC[S+]([O-])c1ccc2[nH]c(NC(=O)OC)nc2c1 (stereo not given) [Albendazole Oxide]	16
CC1(C)S[C@@H]2[C@H](NC(=O)[C@H](N)c3ccc(O)cc3)C(=O)N2[C@H]1C(=O)O [Amoxicillin]	16.7 ± 2.3
CC1(C)S[C@@H]2[C@H](NC(=O)[C@H](N)c3ccc(O)cc3)C(=O)N2[C@H]1C(=O)O [Amoxicillin Sodium]	15.7 ± 6.3
CC(C)C(=O)Oc1ccc(CO)cc1[C@H](CCN(C(C)C)C(C)C)c1ccccc1 [Fesoterodine Fumarate]	15.7 ± 6.3
O=C(O)c1ccccc1 [Benzoic Acid]	13
Cc1nc(=O)c2cc(CN(C)c3ccc(C(=O)N[C@@H](CCC(=O)O)C(=O)O)s3)ccc2[nH]1 [Raltitrexed]	25
NS(=O)(=O)c1cc2c(cc1Cl)N=C(CSCc1ccccc1)NS2(=O)=O [Benzthiazide]	13
CC(=O)O[C@]1(C(C)=O)CC[C@H]2[C@@H]3C=C(Cl)C4=CC(=O)CC[C@]4(C)[C@H]3CC[C@@]21C [Chlormadinone acetate]	26.2 ± 10
CO[C@@H]1[C@@H](OC(N)=O)[C@@H](O)[C@H](Oc2ccc3c(O)c(NC(=O)c4ccc(O)c(CC=C(C)C)c4)c(=O)oc3c2C)OC1(C)C [Novobiocin Sodium]	15.7 ± 6.3
O=S(=O)(O)Oc1ccc(C(c2ccc(OS(=O)(=O)O)cc2)c2ccccn2)cc1 [Sodium Picosulfate]	14.5 ± 4
Cc1cccc(C)c1NC(=O)C1CCCCN1C (stereo not given) [Mepivacaine HCl]	16.5 ± 6.2
C[N+](C)(C)CCO.[Cl-] [Choline Chloride]	13
O=C(CCCCCCNC(=O)c1cnc(N(c2ccccc2)c2ccccc2)nc1)NO [Rocilinostat (ACY-1215)]	27
Cc1nnc(C(C)C)n1C1C[C@H]2CC[C@@H](C1)N2CC[C@H](NC(=O)C1CCC(F)(F)CC1)c1ccccc1 (stereo in doubt) [Maraviroc]	12
NC[C@H]1CC[C@H](C(=O)O)CC1 [Tranexamic Acid]	23 ± 1.7

Structure (SMILES)	day of extracellular matrix detachment from plate
CC1(O)CCC(C(C)(C)O)CC1 (stereo not given) [Terpin (hydrate)]	17
O=c1sn(-c2cccc3ccccc23)c(=O)n1Cc1ccccc1 [Tideglusib]	18.7 ± 4
CC1(C)Cc2c(-c3ccccc3)c(-c3ccc(Cl)cc3)c(CC(=O)O)n2C1 [Licofelone]	16
NC(=O)c1ccc(I)c([N+](=O)[O-])c1 [Iniparib (BSI-201)]	12.3 ± 1.1
CC(=O)Nc1ccccc1 [Acetanilide]	10 ± 1.7
CC(=O)Nc1ccc(O)cc1 [Acetaminophen]	11
CCOc1ccc(NC(C)=O)cc1 [Phenacetin]	12
C=C1[C@H](CO)[C@@H](O)C[C@@H]1n1cnc2c(=O)[nH]c(N)nc21 [Entecavir Hydrate]	12.7 ± 2.9
CCOc1nc2cccc(C(=O)OCc3oc(=O)oc3C)c2n1Cc1ccc(-c2ccccc2-c2noc(=O)[nH]2)cc1 [Azilsartan Medoxomil]	19 ± 1.7
CCCCCC(=O)O[C@]1(C(C)=O)CC[C@H]2[C@@H]3CCC4=CC(=O)CC[C@]4(C)[C@H]3CC[C@@]21C [Hydroxyprogesterone caproate]	20
C[C@@H]1C[C@H]2[C@@H]3CCC4=CC(=O)C=C[C@]4(C)[C@@]3(Cl)[C@@H](O)C[C@]2(C)[C@@]1(OC(=O)c1ccco1)C(=O)CCl [Mometasone furoate]	29.5 ± 7.1
C[C@H](Cc1cc2c(c(C(N)=O)c1)N(CCCO)CC2)NCCOc1ccccc1OCC(F)(F)F [Silodosin]	11
CCCC(=O)OCOC(=O)C1=C(C)NC(C)=C(C(=O)OC)C1c1cccc(Cl)c1Cl (stereo not given) [Clevidipine Butyrate]	19.3 ± 6.3
CC(=O)OCC(=O)[C@H]1CC[C@H]2[C@@H]3CCC4=CC(=O)CC[C@]4(C)[C@H]3CC[C@]12C [Deoxycorticosterone acetate]	13
C=C1/C(=C\C=C2/CCC[C@]3(C)[C@@H]([C@H](C)CCCC(C)C)CC[C@@H]23)C[C@@H](O)C[C@@H]1O [Alfacalcidol]	36
CCCCCCCC(=O)N[C@H](CN1CCCC1)[C@H](O)c1ccc2c(c1)OCCO2 [Eliglustat Tartrate]	18.3 ± 7.6
COc1ccc(-c2ccc3cc(C(=O)O)ccc3c2)cc1C12CC3CC(CC(C3)C1)C2 [Adapalene]	16
Cc1c(F)cc(C(=O)NC2CC2)cc1-c1ccc(C(=O)NCC(C)(C)C)cn1	16 ± 1.4
CCCCCCCCCCCCCCCC(=O)O[C@@H]1[C@@H](O)[C@@H](O)[C@@H]([C@H](NC(=O)[C@@H]2C[C@@H](CCC)CN2C)[C@H](C)Cl)O[C@@H]1SC [Clindamycin palmitate HCl]	18
Cc1cn([C@H]2O[C@@H](CO)[C@H](O)[C@H]2F)c(=O)[nH]c1=O [Clevudine]	15.3 ± 2.3
O=C(O)CCCN1CCC(O[C@@H](c2ccc(Cl)cc2)c2ccccn2)CC1 [Bepotastine Besilate]	18.7 ± 4
CCOc1ccc(C[C@H]2NC(=O)CCSSC[C@@H](C(=O)N3CCC[C@H]3C(=O)N[C@@H](CCCN)C(=O)NCC(N)=O)NC(=O)[C@H](CC(N)=O)NC(=O)[C@H]([C@@H](C)O)NC(=O)[C@H]([C@@H](C)CC)NC2=O)cc1 [Atosiban Acetate] ([Mpa][dY](Et)ITNCP[Orn]G-NH2; disulfide 1-6)	19 ± 3
C=C1c2cccc(O)c2C(=O)C2=C(O)[C@]3(O)C(=O)C(C(N)=O)=C(O)[C@@H](N(C)C)[C@@H]3[C@@H](O)[C@H]12 [Methacycline HCl]	17 ± 1.7
C[C@]12C=CC(=O)C=C1CC[C@@H]1[C@@H]2C(=O)C[C@@]2(C)[C@H]1CC[C@]2(O)C(=O)CO [Prednisone]	10.3 ± 1.1

Structure (SMILES)	day of extracellular matrix detachment from plate
C[C@H]1C[C@H]2[C@@H]3CCC4=CC(=O)C=C[C@]4(C)[C@H]3C(=O)C[C@]2(C)[C@@]1(O)C(=O)CO [Meprednisone]	18.3 ± 8.1
C[C@H]1C[C@@H]2[C@H](C(=O)C[C@@]3(C)[C@H]2CC[C@]3(O)C(=O)CO)[C@@]2(C)C=CC(=O)C=C12 [Methylprednisone]	18.3 ± 4
CCOC(=O)C1=C[C@@H](OC(CC)CC)[C@H](NC(C)=O)[C@@H](N)C1 [Oseltamivir Phosphate]	20 ± 1.7
OC1(c2ccc(Cl)c(C(F)(F)F)c2)CCN(CCCC(c2ccc(F)cc2)c2ccc(F)cc2)CC1 [Penfluridol]	25.5 ± 5
Cc1nc(C)c(Cl)c(O)c1Cl [Clopidol]	18 ± 1.7
NC(=O)N1CCC(CC(=O)N2CCC([C@H]3c4ncc(Br)cc4CCc4cc(Cl)cc(Br)c43)CC2)CC1 [Lonafarnib]	25
CCOC(=O)C1=C(C)NC(C)=C(C(=O)OCC)C1c1ccccc1/C=C/C(=O)OC(C)(C)C [Lacidipine]	19.3 ± 6.3
CCC(=O)NCC[C@@H]1CCc2ccc3c(c21)CCO3 [Ramelteon]	9.67 ± 1.1
Cc1ccc(C(=O)c2ccc(CC(=O)O)n2C)cc1 [Tolmetin Sodium]	19.3 ± 1.1
COc1nc(C)nc(Cl)c1NC1=NCCN1 [Moxonidine]	10 ± 1.7
Clc1cccc(Cl)c1NC1=NCCN1 [Clonidine HCl]	11 ± 1.7
O=S(=O)(O)CCCS(=O)(=O)O [Eprodisate (disodium)]	18
FC(F)(F)c1ccc(/C=C/c2nc(COc3ccc(CCCCn4ccnn4)cc3)co2)cc1 [Mubritinib (TAK 165)]	15.7 ± 6.3
Cc1nc(C(=O)NCC(=O)O)c(O)c2ccc(Oc3ccccc3)cc12	23.7 ± 2.3
Nc1nc(=O)c2nc(CNc3ccc(C(=O)N[C@@H](CCC(=O)O)C(=O)O)cc3)cnc2[nH]1 [Folic acid]	17
O=C1CCc2ccc(OCCCCN3CCN(c4cccc(Cl)c4Cl)CC3)cc2N1 [Aripiprazole]	19.3 ± 6.3
O=C1CCc2cc(OCCCCc3nnnn3C3CCCCC3)ccc2N1 [Cilostazol]	10.3 ± 1.1
Cn1nnc2c(C(N)=O)ncn2c1=O [Temozolomide]	9.67 ± 1.1
Nc1c(CC(=O)O)cccc1C(=O)c1ccc(Br)cc1 [Bromfenac Sodium]	13
CC1(C)S[C@@H]2[C@H](NC(=O)[C@H](NC(=O)N3CCN(S(C)(=O)=O)C3=O)c3ccccc3)C(=O)N2[C@H]1C(=O)O [Mezlocillin Sodium]	13
Cc1cccc(-c2nn3c(c2-c2ccnc4ccc(C(N)=O)cc24)CCC3)n1	29.5 ± 9.2
CCN(CCCc1ccccc1)CCCc1ccccc1 [Alverine Citrate]	18
